Only some compounds are listed: those with a hit (about 11% of all), similar ones and a draw of the others.
USP17 inh: blocks human USP17 ubiquitin-rhodamine cleavage | 47,000 tested, 6.5% active | A8MUK1 | inhibition, % at 50 µM | purified USP17, Ub-rhodamine cleavage fluorescence, 3 h
USP30 block: human USP30 deubiquitinase inhibition | Q70CQ3 | purified USP30, Ub-rhodamine cleavage fluorescence | inhibition, % at 25 µM | 47,000 tested, 5.3% active | AID 1645860
USP28 block: human USP28 deubiquitinase inhibition; Q96RU2; purified USP28, Ub-rhodamine cleavage fluorescence, 30 min; inhibition, % at 25 µM; 47,000 tested, 3% active; AID 1645857
* = called active by the depositor; i = inactive; . = no result shown. Rule as the data show it: active = inhibition above about 30%; inactive = the rest.

SMILES | USP17 inh | USP30 block | USP28 block
O=C(NC1CC1)[C@@H]1C[C@@H]2CCN(Cc3ccncc3)C[C@H]2O1 | -12.8 | 1.2 | -1.8
CN1CC[C@H]2CN(C(=O)CC3CCCC3)C[C@H]2C1 | -11.0 | -6.2 | -9.8
CC1CCN(C[C@H]2CN3CC[C@H]2C[C@@H]3CNC(=O)Nc2ccccc2)CC1 | -0.1 | 7.8 | 12.1
CN(C)Cc1c[nH]c2c(OCc3ccccc3)cccc12 | 8.1 | 34.9* | 45.5*
CCc1cc2c(cc1-c1csc(C)n1)C(C)(C)CCC2(C)C | -12.5 | -8.0 | -0.2
COCCN1CCO[C@@H]2CCN(C(=O)c3ccno3)CC[C@H]21 | -22.6 | -43.5 | -15.2
CC1CC[C@@]2(NC1)O[C@H]1C[C@H]3[C@@H]4CC=C5C[C@@H](O)CC[C@]5(C)[C@H]4CC[C@]3(C)[C@H]1[C@@H]2C (some centres undefined) | 51.7* | 37.6* | 31.2*
Cc1cc(C)cc(-n2c(CSc3ccc(F)cc3)nc3cc(Cl)ccc3c2=O)c1 | 9.5 | 10.8 | 13.2
CC(C)C1OC(=O)C(Cc2ccccc2)N(C)C(=O)C(C(C)C)OC(=O)C(Cc2ccccc2)N(C)C(=O)C(C(C)C)OC(=O)C(Cc2ccccc2)N(C)C1=O (centres undefined) | -4.8 | 0.9 | -11.3
CCC(CC(C)C(=O)O)C(=O)CC/C1=C/C(C)C/C(C)=C/C(C)C(O)C(C)CCC(CCCC/C=C/C(C)CCC(C)OC(=O)CC(CC(=O)O)C(=O)O)OC(=O)CC(C(=O)O)CC(=O)OC1 (centres undefined) | 0.4 | 32.4* | -0.1
CC(=O)OC1C[C@H]2OC3C=C(C)CC[C@]3(C)[C@]1(C)[C@@]21CO1 (some centres undefined) | -11.9 | 3.8 | -7.5
CN(C)[C@@H]1C(=O)C(C(N)=O)=C(O)[C@@]2(O)C(=O)C3=C(O)c4c(O)cccc4[C@@](C)(O)C3[C@H](O)[C@@H]12 (some centres undefined) | 84.5* | 50.4* | 87.3*
CO[C@H](c1ccccc1)[C@@H]1NC(=O)[C@H](C)NC(=O)[C@H](C[C@@H](C)CO)N(C)C(=O)[C@H]([C@H](O)c2cn(C(C)(C)[C@@H]3CO3)c3ccccc23)NC(=O)[C@H]([C@H](C)C=C(C)C)NC(=O)[C@H](CC(C)C)N(C)C(=O)[C@H](C(C)C)NC1=O | 33.0* | 18.6 | -1.9
Cc1[nH]nc2c1C(c1cccc(F)c1)SCC(=O)N2 (centres undefined) | -3.4 | -1.6 | -5.2
O=C1Nc2ccccc2C2(CCN(Cc3ccc4c(c3)OCO4)CC2)O1 | 1.2 | 18.5 | 7.6
O=C1NCC2(CCCN(Cc3cccnc3)C2)Oc2ccccc21 (centres undefined) | 14.9 | 25.5 | 13.1
CN(C[C@H]1CN2CC[C@H]1C[C@@H]2CNC(=O)Nc1cccc(F)c1)c1ccccc1 | -27.1 | 39.5* | -3.7
COc1cc(N2CC[C@@H]3OCCN(C)[C@H]3CC2)ncn1 | 11.4 | 33.5* | 15.2
CC(C)=CCCC1(C)C=Cc2c(O)c3c(c(CC=C(C)C)c2O1)O[C@]12C(=C[C@@H]4CC1C(C)(C)O[C@@]2(C/C=C(/C)C(=O)O)C4=O)C3=O (some centres undefined) | 82.2* | 37.0* | 89.6*
CCCCNC(=O)c1cc2cccnc2n(Cc2ccccc2)c1=O | 69.3* | 23.6 | 27.7
Cc1csc(C2(NC(=O)c3cnn(C(C)(C)C)c3)CCCC2)n1 | -3.3 | 0.2 | -7.0
CCCCCC(O)c1c(O)cc2c(c1O)C(=O)c1c(O)cc(O)cc1C2=O (centres undefined) | 57.7* | i | -47.9
O=C(Nc1cccnc1)c1cc2cccnc2n(Cc2ccccc2)c1=O | -27.1 | -25.0 | -3.8
O=C(Cc1cccc2ccccc12)N1CCN(Cc2nnnn2-c2cccc(F)c2)CC1 | 7.5 | 23.5 | 8.9
CC(C)N1CCN(C(=O)Cc2c[nH]c3ccccc23)C(C(N)=O)C1 (centres undefined) | -39.9 | -107.8 | -23.5
SMILES | USP17 inh | USP30 block | USP28 block
COc1cccc2c1N(Cc1ccccc1)C(=O)C21CCN(C(=O)NCC(=O)O)CC1 | -0.5 | -0.1 | -11.5
c1cnc(NC[C@H]2OC[C@H]3CN(Cc4cccnc4)CC[C@H]32)nc1 | . | -12.8 | -8.7
CCN(CC)C(=O)C1=NOC2(CCCNC2)C1 (centres undefined) | -36.1 | -17.7 | -11.3
Cn1c(=O)c2ncnnc2n(C)c1=O | 95.5* | 82.9* | 96.2*
Cn1cc(CN2C[C@H]3C[C@H](C(=O)Nc4cccnc4)[C@@H](C2)O3)cn1 | -0.1 | 4.5 | -1.9
Cc1noc(C)c1CN1C[C@H]2C[C@H](C(=O)NCC3CC3)N(C)[C@H]2C1 | -11.6 | 0.0 | -17.9
O=S1(=O)Cc2cnc(NCC3CC3)nc2[C@H]2CN(CC3CC3)C[C@H]21 | -4.0 | -2.6 | -0.8
CCCCCCC(O)CCCCCC/C=C/[C@H](O)[C@@H](OC(C)=O)[C@H](O)[C@H](N)C(=O)O (some centres undefined) | 35.4* | -24.1 | -3.1

Screens (PubChem BioAssay)
